# Assay results reported in PubChem BioAssay (NCI).
# Where “and” joins values, the source holds several entries; their conditions need not be identical. Equal values may be shown once. The panel holds about 83,000 compounds, 20% with a hit somewhere; the sample as a whole holds those more often.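 Compound tested at a single concentration for 48 hours in 96-well plates; a percent growth value below 10 was scored as active.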 Calls of active or inactive are those of the source.
# Key:
# Assay in all cases: NCI-60 one-dose screen, 48 h (100 = growth as untreated, 0 = no growth, -100 = all killed)
# Details in all cases: 10 µM unless noted
# HCT-15 colon = system: HCT-15 colon
# HT29 colon = system: HT29 colon
# SNB-75 CNS = system: SNB-75 CNS
# SNB-19 CNS = system: SNB-19 CNS
# U251 CNS = system: U251 CNS
# PC-3 prostate = system: PC-3 prostate
# SK-MEL-5 melanoma = system: SK-MEL-5 melanoma
# UACC-62 melanoma = system: UACC-62 melanoma
# LOX IMVI melanoma = system: LOX IMVI melanoma
# SK-MEL-28 melanoma = system: SK-MEL-28 melanoma
Structure (SMILES),growth (HCT-15 colon),growth (HT29 colon),growth (SNB-75 CNS),growth (SNB-19 CNS),growth (U251 CNS),growth (PC-3 prostate),growth (SK-MEL-5 melanoma),growth (UACC-62 melanoma),growth (LOX IMVI melanoma),growth (SK-MEL-28 melanoma)
COc1ccc2c(c1)c(-c1nc(-c3c[nH]c4c(Cl)nccc34)cs1)cn2C,64.3% (inactive),84% (inactive),82.9% (inactive),105% (inactive),86.5% (inactive),72.6% (inactive),45.4% (inactive),87.8% (inactive),80% (inactive),105% (inactive)
Cc1ccc(NC(=O)c2ccc(CN3CCN(C)CC3)cc2)cc1Nc1nccc(-c2cccnc2)n1,88.5% (inactive) and 48.2% (inactive),52.9% (inactive) and 24.1% (inactive),99.4% (inactive) and 82.5% (inactive),112% (inactive) and 95% (inactive),89.4% (inactive) and 65.7% (inactive),89.4% (inactive) and 72% (inactive),77.7% (inactive) and 63.2% (inactive),92.3% (inactive) and 87.9% (inactive),88.4% (inactive) and 77.1% (inactive),109% (inactive) and 77.8% (inactive)
CN1C(=O)/C(=C/c2ccc(C(=O)Nc3ncc(Cc4ccccc4Cl)s3)cc2)SC1=S,42.1% (inactive),69.5% (inactive),69.4% (inactive),83.3% (inactive),89.4% (inactive),77.6% (inactive),62.4% (inactive),18.1% (inactive),45.1% (inactive),74.8% (inactive)
Nc1ccc(-c2ccc(N)c(Br)c2)cc1Br,29.3% (inactive),32% (inactive),29.8% (inactive),52.4% (inactive),45.6% (inactive),57.4% (inactive),45.8% (inactive),33.5% (inactive),40.3% (inactive),58.4% (inactive)
Cc1cccc(-c2nnc(SCC(=O)Nc3ncc(Cc4ccccc4)s3)n2N2C(=O)CSC2=S)c1,78.5% (inactive),81.2% (inactive),-7.46% (active),54.1% (inactive),34.6% (inactive),57.3% (inactive),75.9% (inactive),20.1% (inactive),23.5% (inactive),51.3% (inactive)
Nc1nc(Cl)nc2c1ncn2C1OC(CO)C(O)C1O (stereo not given),60.8% (inactive) and 68.4% (inactive),105% (inactive) and 87.7% (inactive),105% (inactive) and 91.5% (inactive),52% (inactive) and 53.5% (inactive),74.6% (inactive) and 64.1% (inactive),65.6% (inactive) and 67.5% (inactive),67.6% (inactive) and 52.4% (inactive),90.1% (inactive) and 80.5% (inactive),88.7% (inactive) and 66.6% (inactive),64.6% (inactive) and 75.2% (inactive)
CCNC(=S)n1nc(SC)c(C(=O)OCC)c1N,96.3% (inactive),102% (inactive),89.5% (inactive),93.6% (inactive),109% (inactive),102% (inactive),96.1% (inactive),81.6% (inactive),95.4% (inactive),102% (inactive)
CCCn1nc(C(=O)N2CCCCC2)c2c1CCC(N1CCC(c3ccncc3)CC1)C2 (stereo not given),105% (inactive),100% (inactive),96.1% (inactive),102% (inactive),101% (inactive),101% (inactive),102% (inactive),112% (inactive),98.1% (inactive),115% (inactive)
C=C(CNCCc1ccc(O)cc1)[C@@H]1CC[C@]2(CO)CC[C@]3(C)[C@H](CC[C@@H]4[C@@]5(C)CCC(NCCc6ccc(O)cc6)C(C)(C)[C@@H]5CC[C@]43C)[C@@H]12 (stereo not given in full),-86.9% (active),-87.7% (active),-87.3% (active),-85.4% (active),-88.4% (active),-75.6% (active),-93.5% (active),-88% (active),-86.3% (active),-87.6% (active)
CCCCCCCCCCCCC[C@H](O)C[C@H](O)[C@H](C)N,97.8% [1.25 µM] (inactive),103% [1.25 µM] (inactive),129% [1.25 µM] (inactive),104% [1.25 µM] (inactive),85.2% [1.25 µM] (inactive),97% [1.25 µM] (inactive),97.6% [1.25 µM] (inactive),113% [1.25 µM] (inactive),90.8% [1.25 µM] (inactive),115% [1.25 µM] (inactive)
CCn1cc(C(=O)NN=C2CCCC2)c(=O)c2ccc(C)nc21,96.6% (inactive),96.9% (inactive),86.1% (inactive),96.6% (inactive),96.5% (inactive),85.6% (inactive),92.8% (inactive),78.6% (inactive),98.1% (inactive),90.9% (inactive)
CC(=O)N1N=C(c2ccc(Nc3nc(Nc4ccc(F)cc4)nc(Nc4ccc(F)cc4)n3)cc2)CC1c1ccccc1 (stereo not given),89.3% (inactive),96.3% (inactive),80.1% (inactive),77.3% (inactive),85.5% (inactive),70% (inactive),69.6% (inactive),95.4% (inactive),103% (inactive),97.5% (inactive)
CCN(CC)CC#CCOC(=O)[C@]1(C)CCC[C@]2(C)c3ccc(C(C)C)cc3CC[C@@H]12,52.4% (inactive),46.5% (inactive),97.5% (inactive),92% (inactive),79.7% (inactive),64.3% (inactive),77.1% (inactive),71.8% (inactive),92.6% (inactive),84.8% (inactive)
CS(=O)(=O)Nc1cc(-c2ccc3ncnc(Nc4ccc(F)c(Cl)c4)c3c2)cnc1Cl,8.37% (active),9.63% (active),-15.9% (active),20.1% (inactive),3.05% (active),-7.94% (active),-93.5% (active),-8.21% (active),-23.8% (active),14.8% (inactive)
CN1CCN(C(=O)OCc2nc3c(N4CCOCC4)nc(Cl)nc3n2C)CC1,-55.4% (active),-67.7% (active),-21.7% (active),57.9% (inactive),-14.1% (active),-16.9% (active),-12.8% (active),-78% (active),-96.2% (active),-95.5% (active)
Cc1nc2sc(C(=O)Nc3cccc4ncccc34)c(N)c2cc1C(C)O (stereo not given),64.1% (inactive),52.8% (inactive),76.6% (inactive),67.8% (inactive),83.4% (inactive),72.9% (inactive),56.8% (inactive),42.9% (inactive),73.8% (inactive),67.3% (inactive)
CCCCCCCCCCCCCCCC[N+](C)(C)CCN(Cc1ccc(OC)cc1)c1ncccn1,74.4% (inactive) and 94.5% (inactive),-100% (active) and 18.2% (inactive),51.9% (inactive) and 13% (inactive),-48.7% (active) and 41.9% (inactive),-82.5% (active) and 29.2% (inactive),-78% (active) and 15.4% (inactive),8.82% (active) and 39.8% (inactive),-39.6% (active) and 19% (inactive),-76.8% (active) and 23.8% (inactive),33.3% (inactive) and 52.9% (inactive)
Cc1ccc2[nH]c(=S)[nH]c(=O)c2c1,106% (inactive),102% (inactive),80.5% (inactive),101% (inactive),95% (inactive),102% (inactive),100% (inactive),103% (inactive),95.5% (inactive),111% (inactive)
Cn1cc(-c2csc(-c3cn(CCOC(N)=O)c4ccccc34)n2)c2cccnc21,64% (inactive),47.6% (inactive),80.7% (inactive),78.6% (inactive),77.8% (inactive),63.6% (inactive),71.9% (inactive),72.2% (inactive),79% (inactive),92.5% (inactive)
NNCCc1ccccc1,99.7% (inactive) and 91.6% (inactive),96.5% (inactive) and 100% (inactive),107% (inactive) and 78.7% (inactive),98.5% (inactive) and 102% (inactive),104% (inactive) and 93.7% (inactive),92% (inactive) and 94.6% (inactive),90.7% (inactive) and 93.7% (inactive),89.9% (inactive),98.2% (inactive) and 88% (inactive),110% (inactive) and 95.5% (inactive)
O=C(NCc1cccnc1)/C(=C\c1ccc(Br)cc1)S(=O)(=O)c1ccccc1,-33.2% (active),-72.2% (active),9.38% (active),-2.37% (active),-87.1% (active),-0.986% (active),-17.9% (active),-31.3% (active),-89.5% (active),-39.3% (active)
Brc1ccc(/C=C(/C2=NCCN2)n2ccc3ccccc32)cc1,73.7% (inactive),65.1% (inactive),33% (inactive),85.1% (inactive),65.6% (inactive),45% (inactive),73.4% (inactive),75.8% (inactive),50.5% (inactive),100% (inactive)
Cc1ccc(-c2nc(SCC(=O)c3ccc(C#N)cc3)[nH]c(=O)c2C#N)cc1,105% (inactive),97.9% (inactive),87.5% (inactive),106% (inactive),100% (inactive),104% (inactive),114% (inactive),99.2% (inactive),92.9% (inactive),103% (inactive)
